An excerpt weighted towards active compounds, which were near 3.5% of everything screened.
TEAD-YAP block: TEAD-YAP interaction inhibition; HEK-TIYL cells, TEAD-Gal4/YAP UAS-luciferase luminescence; inhibition, % at 9.12 µM; actives 1.4% (n = 640,000); AID 1259422; in the data active means inhibition above about 32%;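 further: 0% = median of test compound wells and 100% = reference inhibitor wells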
GPR151 ag: activates the human receptor GPR151. Q8TDV0. PathHunter beta-arrestin GPR151 cells, luminescence. activation, % at 11.2 µM. actives 1% (n = 650,000); in the data active means activation above about 4.9%;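 further: 0% = median of compound wells and 100% = cells with positive control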
FBW7 act: activators of human E3 ligase FBW7. Q969H0. AlphaScreen FBW7–phospho-cyclin E peptide binding, activator screen. normalized activity (activation), % at 26.1 µM. actives 0.13% (n = 650,000); in the data active means normalized activity above about 1.9%;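 further: purified mutant Fbw7 with reduced substrate affinity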
Target sequence (Q969H0 whole entry, looked up): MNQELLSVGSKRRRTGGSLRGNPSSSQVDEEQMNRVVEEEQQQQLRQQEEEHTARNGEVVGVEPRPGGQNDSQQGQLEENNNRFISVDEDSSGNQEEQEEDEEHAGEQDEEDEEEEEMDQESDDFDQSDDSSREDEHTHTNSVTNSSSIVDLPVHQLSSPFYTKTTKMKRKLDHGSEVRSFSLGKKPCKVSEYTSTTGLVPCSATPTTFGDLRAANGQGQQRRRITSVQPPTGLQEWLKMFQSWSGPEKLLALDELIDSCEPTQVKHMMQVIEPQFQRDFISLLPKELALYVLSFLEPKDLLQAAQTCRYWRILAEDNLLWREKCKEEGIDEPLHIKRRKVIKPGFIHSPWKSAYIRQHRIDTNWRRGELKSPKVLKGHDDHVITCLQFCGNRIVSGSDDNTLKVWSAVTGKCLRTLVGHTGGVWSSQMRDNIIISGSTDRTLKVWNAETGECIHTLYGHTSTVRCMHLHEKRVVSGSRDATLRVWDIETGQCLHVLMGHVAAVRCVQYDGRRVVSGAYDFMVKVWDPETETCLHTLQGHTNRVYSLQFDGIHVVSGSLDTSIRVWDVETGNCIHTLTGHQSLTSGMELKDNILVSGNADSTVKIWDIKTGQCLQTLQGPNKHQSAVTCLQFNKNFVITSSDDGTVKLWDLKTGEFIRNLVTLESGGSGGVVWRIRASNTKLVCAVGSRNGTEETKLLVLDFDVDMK
MITF primary: blocks human microphthalmia-associated transcription factor; O75030; AlphaScreen MITF homodimerization, bead proximity signal; inhibition, % at 2.6 µM; actives 0.91% (n = 650,000); AID 1259374; in the data active means inhibition above about 50%;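 further: 0% = vehicle wells with protein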
GPR151 conf act: confirmation of human GPR151 activators. shares compounds with GPR151 ag. 6,700 tested, under 10 active. GPR151 PathHunter beta-arrestin cells, luminescence, 90 min; % of EA-reagent control over plate median. activation, % at 11.2 µM. AID 1508609;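 active means mean percent activation across replicates above the confirmation screen cutoff of 4.91%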
GPR119 ag: activates human GPR119 in a GPR151 counter-screen | shares compounds with GPR151 ag | GPR119 PathHunter beta-arrestin cells, luminescence, 90 min; 0 = compound-well median, 100 = enzyme-acceptor control | activation, % at 11.2 µM | actives 0.3% (n = 6,700) | AID 1508611;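 active means mean percent activation in the counterscreen above 29.09%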;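 further: counterscreen on off-target GPR119 to flag nonselective hits from the GPR151 activator screen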
* marks the source's active call; other numbers are inactive results; / = not tested or not shown; ! = not confirmed by another sample.

SMILES	TEAD-YAP block	GPR151 ag	FBW7 act	MITF primary	GPR151 conf act	GPR119 ag
Nc1cc(OC(=O)c2ccccc2F)nn1S(=O)(=O)c1ccc(F)cc1	-4	-1	0	19	/	/
CC1Oc2nc3ccccc3cc2CN(Cc2ccc3c(c2)OCO3)C1=O (centres undefined)	-4	1	0	2	/	/
Cc1cccc(OCCCN2CCOCC2)c1C	9	5.1*	0	-7	-1	-8
COc1nc2ccc(Br)cc2cc1[C@@H](c1ccccc1)[C@@](O)(CCN(C)C)c1cccc2ccccc12	/	7.5*	/	/	0	2
Cc1ccc(CN2C(=O)C3CCCN3c3ccc(C#N)cc32)cc1 (centres undefined)	-4	5.6*	0	-3	1	7
c1ccc2oc(-c3ccc(-c4nc5ccccc5o4)cc3)nc2c1	2	-1	0	7	/	/
Nc1nc2ccc(Oc3ccccc3)cc2s1	1	8.9*	0	3	0	-3
CC(C)CC(=O)N1CCC(c2nc3c(nnn3Cc3cccc(F)c3)c(=O)[nH]2)CC1	5	5.6*	0	3	1	7
O=C(NCCO)c1cccc(N2C(=O)c3ccccc3C2=O)c1	3	7.6*	0	1	0	3
CCCOC(=O)C1=C(C)NC(=O)NC1c1ccc(Cl)cc1 (centres undefined)	-8	2	0	-8	/	/
CC(C)N(CCNc1nc(NCCN2CCOCC2)nc2c1ncn2Cc1ccc(C(F)(F)F)cc1)C(C)C	-1	6.4*	0	0	0	-3
O=C(NCCN1CCN(C(=O)CSCc2ccccc2)CC1)c1cccs1	-7	-1	1	7	/	/
COc1ccc2cccc(NC(=O)c3ccco3)c2n1	-1	6.4*	0	8	0	9
Cc1cc(C(=O)N/N=C\c2cccc(Br)c2)n[nH]1	-30	-1	0	10	/	/
CCN(CC)c1ccc(/C=N/NC(=O)c2ccc(O)cc2O)cc1	74*	6.0*	0	5	-1	-2
CCC(Nc1ncnc2ccccc12)C(=O)O (centres undefined)	6	0	0	-1	/	/
COc1cc(C=C2C(=O)NC(=S)NC2=O)cc(Cl)c1OCc1ccc([N+](=O)[O-])cc1	-9	0	0	-9	/	/
CCCSc1ncccc1C(=O)Nc1c(C)noc1C	-2	7.4*	0	4	0	-6
C=CCN1C(=O)/C(=C/c2ccc(O)c(OC)c2)S/C1=N\c1nnc(CC)s1	12	0	0	9	/	/
COc1ccc(S(=O)(=O)Nc2cccc(N(C)S(C)(=O)=O)c2)cc1C	12	-1	0	9	/	/
COc1ccc(OC)c(C(C)NC(=O)c2ccc(F)cc2)c1 (centres undefined)	5	5.4*	0	26	0	-3
c1ccc(-c2ccc(-c3nc(-c4c[nH]c5ccccc45)[nH]c3-c3ccc(-c4ccccc4)cc3)cc2)cc1	8	2	0	0	/	/
O=C1C(=O)N(CCN2CCOCC2)C(c2ccco2)/C1=C(/O)c1ccc(F)cc1 (centres undefined)	10	6.7*	0	9	-1	6
CCCOc1cc2oc(=O)cc(C)c2cc1Cl	-10	5.4*	0	8	0	-5
Cc1nc(SCC(=O)NC(=O)NCc2ccco2)c2c(-c3cccs3)csc2n1	2	5.0*	0	11	1	4
SMILES	TEAD-YAP block	GPR151 ag	FBW7 act	MITF primary	GPR151 conf act	GPR119 ag
COc1ccc2ccccc2c1/C=C1\C(=O)NC(=O)N(c2ccc([N+](=O)[O-])cc2)C1=O	8	6.7*	0	10	0	0
CCC1CN(CCC(=O)NCCc2nc3ccccc3[nH]2)Cc2cc(OC)ccc2O1 (centres undefined)	8	7.0*	0	-3	0	1
CS(=O)(=O)N(CC(=O)Nc1ccc(F)c(Cl)c1)c1ccccc1F	11	0	0	0	/	/
O=c1[nH]c(/C=C\c2ccc(Cl)cc2)c([N+](=O)[O-])c(=O)[nH]1	-7	3	0	-3	/	/
CCOC(=O)c1c(C)n(C)c2ccc(OCC(O)CN(CC)CC)cc12 (centres undefined)	4	4	0	-3	/	/
CCn1nc(C(=O)Nc2cc(C)nn2-c2nc3ccccc3s2)cc1C	13	0	0	1	/	/
Cc1ccccc1C(=O)NCc1nc(-c2ccccc2)no1	1	6.9*	0	2	-1	-12
CNC(=O)c1cc(F)ccc1Nc1cc(Nc2ccc(N3CCCC3=O)cc2)ncc1C(F)(F)F	32	1	0	-7	/	/
O=C1CCC([N+](=O)[O-])C(c2ccc3c(c2)OCO3)N1 (centres undefined)	-2	7.7*	0	-6	0	13
Brc1ccc2ncnc(Nc3cccc4ccccc34)c2c1	4	11*	0	9	1	-12
Cc1cccc(OCCCCN2CCNCC2)c1	-3	2	0	14	/	/
O=C(COC(=O)CCS(=O)(=O)c1ccccc1Cl)NC(=O)NCc1ccco1	2	6.4*	0	-2	2	0
CCC1(c2ccc(F)cc2)C(=O)Nc2ccccc21 (centres undefined)	7	-1	0	-15	/	/
Cc1ccc(/C=C2\SC(=S)N(C)C2=O)o1	12	2	0	6	/	/
CC(=O)Nc1ccc(C2C(C#N)=C(N)Oc3cc(O)ccc32)cc1 (centres undefined)	-9	1	0	11	/	/
CCOC(=O)CSc1nc2ccccc2c(=O)n1Cc1ccccc1OC	6	5.2*	0	7	0	1
CCc1ccccc1-n1c(SCC(=O)NC)nnc1-c1cccnc1	1	7.6*	0	15	0	3
CC(=O)N(C)c1ccc(NC(=O)c2ccco2)cc1	-27	5.3*	0	8	-1	-6
CCOC(=O)CC(C(C)C)N(Cc1ccc(Cl)c([N+](=O)[O-])c1)S(=O)(=O)c1ccc(Cl)cc1 (centres undefined)	-8	9.1*	0	9	-1	-10
Cc1ccc(-c2noc(-c3ccco3)n2)cc1	-7	-5	0	0	/	/
CC1=C(C(=O)OC2CCCCC2)C(c2coc3ccc(C)cc3c2=O)C2=C(CCCC2=O)N1 (centres undefined)	-1	0	0	-5	/	/
Cn1nccc1Nc1nc(C(=O)NCc2cccc(C(F)(F)F)c2)cs1	-9	8.7*	0	20	0	-2
C=CCOc1ccc(/C=C2\C(=O)NC(C)=C2C(=O)OC)cc1	-3	5.2*	0	6	1	19

Screening results: PubChem BioAssay, The Scripps Research Institute Molecular Screening Center
